# Assay results from PubChem BioAssay.
# Values without a mark were called inactive. How the calls were made is not given here. Numbered stars: 1 amine (or outer) side, 2 acyl side, 3 side chain; on linkers, the order of the positions; unused ones are H or OH. Bridge positions count the residues as written; N and C are the ends. Square brackets hold non-standard residues; d marks the D form. Peptide text beside a SMILES is read from it. * marks the point of attachment. ξ: configuration not given here. ΔAla(Z-3-ureido) = NC(=O)N/C=C(\N)C(=O)O; X2 = NC1=NC(O)CC(C(N[*:1])C(=O)[*:2])N1; ξβ3hOrn = NCCCC(N)CC(=O)*; Dap = NC[CH](N)C(=O)O
# Test: hESC survival regulators, cell-based (AID 493140);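 further: cells exposed to compounds for four days before counting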
# Conditions: human embryonic stem cell survival screen; active compounds read high
row,Compound,survival
1,COC1C(O)CC(=O)OC(C)CC=CC=CC(OC2CCC(N(C)C)C(C)O2)C(C)CC(CC=O)C1OC1OC(C)C(OC2CC(C)(O)C(O)C(C)O2)C(N(C)C)C1O (stereo not given),3.42
2,C[C@@H](O)CCC[C@H](O)/C=C/[C@H]1[C@H](O)CC(=O)[C@@H]1C/C=C\CCCC(=O)O,111
3,CCCCC[C@H](O)/C=C/C=C/C/C=C\CCCC(=O)O,94.8
4,O=c1[nH]c(=O)n([C@H]2C[C@@H](O)[C@@H](CO)O2)cc1C(F)(F)F,0.583
5,CCC(C(=O)C(C)C(O)C(C)CCc1ccc(C)c(O)c1C(=O)O)[C@H]1O[C@](CC)([C@H]2CC[C@](O)(CC)[C@H](C)O2)C[C@@H]1C (stereo not given in full),24.1
6,CN(N=O)C(=O)NC1[C@@H](O)OC(CO)[C@@H](O)[C@H]1O (stereo not given in full),8.42
7,CCCCC/C=C\C=C\[C@@H](O)C/C=C\C/C=C\CCCC(=O)O,81.2
8,CCCCCC[C@@H](O)C/C=C\CCCCCCCC(=O)O,85.1
9,CNC1C(O)C2O[C@H](OC3C(N)C[C@@H](N)C(O)[C@H]3O)C(N)C[C@H]2O[C@@H]1O[C@H]1OC(CO)[C@@H](N)[C@H](O)C1O (stereo not given in full),10.6
10,CCCCC[C@H](O)/C=C/C=C/C=C/[C@H](O)C/C=C\CCCC(=O)O,107
11,C=Cc1c(C)c2cc3nc(cc4[nH]c(cc5nc(cc1[nH]2)C(C)=C5CCC(=O)O)c(CCC(=O)OC)c4C)[C@@]1(C)C3=CC=C(C(=O)OC)C1C(=O)OC (stereo not given in full) (tested in a mixture with another compound),12.9
12,CC/C=C\C/C=C\C/C=C\C/C=C\C=C\C(O)CCCC(=O)O (stereo not given),128
13,CO/N=C(/C(=O)N[C@@H]1C(=O)N2C(C(=O)[O-])=C(C[N+]3(C)CCCC3)CS[C@H]12)c1csc(N)n1,5.92
14,CCCCC/C=C\C[C@H](O)/C=C/C=C/C=C/[C@@H](O)CCCC(=O)O,96.2
15,CO[C@@H]1[C@H](OC(N)=O)C(O)[C@H](Oc2ccc3c(O)c(NC(=O)c4ccc(O)c(CC=C(C)C)c4)c(=O)oc3c2C)OC1(C)C (stereo not given in full),8.33
16,CCCCCCCC/C=C\C/C=C\C=C\C(O)CCCC(=O)O (stereo not given),116
17,CCCCC/C=C\C[C@@H]1O[C@H]1C(O)/C=C\C/C=C\CCCC(=O)O (stereo not given in full),86.8
18,NCCCC(N)CC(=O)NC1CNC(=O)C(C2CC(O)N=C(N)N2)NC(=O)/C(=C/NC(N)=O)NC(=O)C(CO)NC(=O)C(CO)NC1=O (stereo not drawn) (ξβ3hOrn-[Dap]SS[ΔAla(Z-3-ureido)][X2]; lactam 1-C; configuration not given here),10.8
19,CCCCC/C=C\C/C=C\C[C@H](O)/C=C/C=C\CCCC(=O)O,91.5
20,NC(=O)c1ncn([C@@H]2O[C@H](CO)[C@H](O)C2O)n1 (stereo not given in full),1.33

row,Compound,survival
1,O=C(O)CCC[C@H](O)\C=C/C=C/C=C/[C@H](O)C/C=C\CCCCCO,75.2
2,NCC1OC(O[C@@H]2C(O)[C@H](OC3C(O)C(N)CC(N)C3OC3OC(CO)C(O)C(O)C3N)O[C@@H]2CO)C(N)C(O)C1O (stereo not given in full),5.75
3,CCCCC/C=C\C\C=C/C=C/C=C/[C@@H](SCC(NC(=O)CCC(N)C(=O)O)C(=O)NCC(=O)O)[C@@H](O)CCCC(=O)O (stereo not given in full),90.2
4,CC(=O)CC(=O)[C@@]1(O)CC[C@H]2[C@@H]3C=C(C)C4=CC(=O)CC[C@@H]4[C@H]3CC[C@@]21C,10.6
5,CCNC1CC(N)C(OC2OC(CN)=CCC2N)C(O)C1OC1OCC(C)(O)C(NC)C1O (stereo not given),17.9
6,CCCCC/C=C\C[C@@H]1O[C@H]1/C=C/C(O)C/C=C\CCCC(=O)O (stereo not given in full),93.9
7,CCCCC[C@H](O)/C=C/C=C\C=C\[C@@H](O)C/C=C\CCCC(=O)O,135
8,C[C@@]1(OC(=O)/C=C\c2ccccc2)C[C@H](O)[C@@]2(O)C=CO[C@H](OC3OC(CO)C(O)C(O)C3O)C12 (stereo not given in full),6.83
9,CCCCC[C@H](O)/C=C/[C@H]1OC(=O)C[C@H](O)[C@@H]1C/C=C\CCCC(=O)O,110
10,CCCCC/C=C\C/C=C\C/C=C\CCCCCCC(=O)O[C@H](COCCCCCCCCCCCCCCCC)COP(=O)([O-])OCC[N+](C)(C)C,71.5
11,O=C(O)CCCC/C=C\C[C@@H](O)/C=C/C=C/C=C\[C@@H](O)CCCC(=O)O,96.1
12,CCCCC[C@H](O)/C=C/C=C\C/C=C\C=C\[C@@H](O)CCCC(=O)O,103
13,Cc1cc(=O)c2c(O)c3c(O)cc(O)c4c5c(O)cc(O)c6c(O)c7c(=O)cc(C)c8c1c2c(c34)c(c65)c78,52.2
14,CCCCC/C=C\C/C=C\C/C=C\C=C\C1CCCC(=O)O1 (stereo not given),76.9
15,CC(C)C[C@H](NC(=O)[C@H](CCC(=O)O)NC(=O)CNC(=O)c1ccc(/C=C/C(=O)O)cc1)C(N)=O,88.2
16,CN(C)CCCO[C@H]1[C@@H](C(O)CO)OC2OC(C)(C)O[C@H]21 (stereo not given in full),7.5
17,O=P(O)(O)C(O)c1ccc2ccccc2c1 (stereo not given),93.4
18,O=C(O)CCC/C=C\C/C=C\C=C\[C@@H](O)C/C=C\CCCCCO,89.3
19,CC1O[C@@H](OC2/C=C/C=C/C=C/C=C/C[C@@H](C)OC(=O)/C=C/[C@H]3O[C@@H]3C[C@H](O)C[C@]3(O)C[C@H](O)[C@@H](C(=O)O)[C@H](C2)O3)C(O)C(N)[C@@H]1O (stereo not given in full),28.2
20,CCCCC[C@H](O)/C=C/[C@H]1OC(O)C[C@H](O)[C@@H]1C/C=C\CC(=O)O (stereo not given in full),117
